Whole data set: some 33,000 sequences, median “normalized occupancy” near 0.075, cut for the highest 2% near 0.095. The sample holds the highest values, similar sequences and a random draw of the others, so the mix is not that of the screen.
What follows are sequences tested against MaxL homodimer (Homo sapiens, UniProt P61244 1-160) (assay: universal protein-binding microarray (PBM); PBS-based mixture, 10 nM His-tagged protein dimer, 2% milk, 200 ng/uL BSA, 50 ng/uL salmon testes DNA, 0.02% TX-100; detection with Alexa 488 anti-His antibody;; high values mean tight binding). Conditions: protein: recombinant; tags: C-terminal His-tag (pET21a); chain copies: 2; dsDNA, one strand shown.
MaxL homodimer, sequence (P61244 whole entry): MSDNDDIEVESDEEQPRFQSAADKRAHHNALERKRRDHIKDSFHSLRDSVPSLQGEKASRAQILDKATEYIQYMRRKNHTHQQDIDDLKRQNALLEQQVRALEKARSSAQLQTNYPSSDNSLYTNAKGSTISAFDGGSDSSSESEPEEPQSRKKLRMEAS
Method in brief: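 Each 8-mer received a fluorescence intensity from GenePix 4400A scans of Agilent 4 x 44 K 'all 10-mer' universal arrays. Those arrays had been incubated with His-tagged protein dimer at 10 nM, and the bound protein was marked with a fluorophore-conjugated anti-His antibody at 10 ng/μL. Binding occupancy is the intensity scaled to that of the highest-ranked sequence word.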

Sequence | binding signal [normalized occupancy]
AGCGTATG | 0.0754
AATGAGGA | 0.0838
GCATATCC | 0.0834
AAACGTAC | 0.074
AGACGTTA | 0.0775
CCCGCGGG | 0.0758
AAGTGACC | 0.0751
GGGGGCAC | 0.0775
AAGAGCAC | 0.0774
CGGCAGCC | 0.0724
CTCATGGC | 0.0965
CGTTGAGC | 0.0723
CGTGAAGA | 0.0801
AACGAGAC | 0.075
AGAGCATC | 0.0755
ACCTCATC | 0.0736
AGCGTGCG | 0.109
ATACGCAG | 0.0734
GCACGCGA | 0.109
ACGAAAGC | 0.0763
ACGCCATC | 0.0794
ACACGTCT | 0.0781
ATGCGCAC | 0.0828
AGTCATGA | 0.0829
GTTCGTAA | 0.0774

Sequence | binding signal [normalized occupancy]
GAATGCAC | 0.0772
AATATGCG | 0.0761
CTCGTGGC | 0.119
GCGTGGCC | 0.0977
GACGTGGC | 0.0846
GACGCGAC | 0.0735
CCCGCGCC | 0.0733
AGCAATTC | 0.0722
CCACGAGG | 0.182
ATGTCACC | 0.08
CTATTAAC | 0.0779
GAGCATAA | 0.0797
ATGCGTTC | 0.0856
AAGGTGGA | 0.0747
AACGTTGG | 0.0767
GTGGACGA | 0.0753
ATTAAGGA | 0.0744
CTATGCGC | 0.075
ATGTGGAC | 0.0955
ATCACGTG | 0.363
AGGGGTCG | 0.0779
CAGGTGTA | 0.0957
AGTTGGTC | 0.0747
ACACATGT | 0.127
ACACATTC | 0.0866

Sequence | binding signal [normalized occupancy]
CACACACG | 0.0916
ACCATGAG | 0.0976
TAAATAAA | 0.0766
AAAGCGTG | 0.11
AATATGGG | 0.0882
CGCGTGAC | 0.134
GCTCGTGA | 0.0843
ATGTGGGC | 0.0919
CCATGCGA | 0.1
GAACGCTA | 0.0771
GCATAAGA | 0.0799
GTTTCGCA | 0.0757
GGGCGTGA | 0.0932
AGGCACGC | 0.0914
ACGTGGCT | 0.101
GCTACCAA | 0.0737
AAGAAGGA | 0.0794
AATGTGTC | 0.095
ATTCCACA | 0.0794
ACGCATCA | 0.0829
AGCCAACA | 0.0808
CAGCGTGG | 0.129
ACGCGTCA | 0.0796
TACGTAGA | 0.0768
ACCTGCGT | 0.0757

Sequence | binding signal [normalized occupancy]
CATGACCA | 0.0957
GCTTCTTA | 0.0746
GTGGACCA | 0.0775
GAGCACAA | 0.0775
CTTCTATC | 0.0768
CGAATGCG | 0.0744
AAATGTTG | 0.0794
ATGCATGG | 0.0969
GCCCCACA | 0.0784
AAGTGTAA | 0.0802
AGGTGTCG | 0.0793
GTCTTCAA | 0.0773
GAGAACTA | 0.0732
ATGTGATG | 0.0968
GCTATACA | 0.0815
CGGTGTAC | 0.0764
ACGCATTC | 0.0764
CAACATTA | 0.0824
AGTGTGAC | 0.089
CGCATGGC | 0.127
AAGCGTCA | 0.0737
AGGCAGTA | 0.0728
ATCACGTA | 0.0829
GCATGAGA | 0.0947
CACATGAG | 0.109

Sequence | binding signal [normalized occupancy]
ATTGAAAT | 0.0772
GTTACTTA | 0.0751
AGATGCTA | 0.0746
GATATGGC | 0.0846
AACACATT | 0.0903
AGACATGA | 0.0878
TAACTGCA | 0.0726
ACATGTGG | 0.209
ATAACGCC | 0.0792
ATGCGAGG | 0.0841
CCCGTGGC | 0.0811
ACACGCCC | 0.0863
ATGTTCAG | 0.0809
GATAGTGC | 0.0782
CATGCATG | 0.121
GTATGGGA | 0.0804
CCATGTTC | 0.0828
ATGCCACA | 0.0905
GAGAAGGA | 0.0733
AGAGCATG | 0.0989
CTGTGGCA | 0.0739
ACGTGATC | 0.108
AGGGCATA | 0.0779
ACAACTGT | 0.0734
CACCCACA | 0.0789

Sequence | binding signal [normalized occupancy]
AGACCCTC | 0.0752
CACCTGTC | 0.0839
ATGGAAGC | 0.0783
AATGGTTA | 0.0807
GTGCACTA | 0.0769
ACAACGGG | 0.0774
ATATGTTC | 0.0831
AACACGAT | 0.0845
ACCACGCC | 0.102
TATCTTAA | 0.0728
AACACAGC | 0.0787
CATTTTAC | 0.0853
AGTATGCG | 0.077
ACGCCATA | 0.0812
CAATCGAC | 0.0743
TCTCACAA | 0.0786
AGCATGAA | 0.0874
CACGGCAC | 0.078
AGCCATGG | 0.0832
CAAACGTG | 0.103
GAATCCTA | 0.0741
CTCTCAGC | 0.0719
CATGCGGC | 0.121
AACGCTGG | 0.0764
GTTCCACA | 0.0784

Sequence | binding signal [normalized occupancy]
ACCACACG | 0.0972
CGACGTGA | 0.0883
AGTACACA | 0.0858
CGTGGTCA | 0.102
ACTTTAAG | 0.0722
CGTGCGCC | 0.0922
AACACTAC | 0.0726
GCGACGCA | 0.0736
CAGCATGG | 0.13
CCACCGAA | 0.0733
GGATCGGA | 0.0725
AGGTGTAC | 0.0803
CATGTGGA | 0.157
CCATGTGC | 0.209
GTAGTTGA | 0.0738
CAAGCTGG | 0.0721
TCATGCCA | 0.0861
CTATATGC | 0.0831
GCCATGCA | 0.0904
ACAGAAGA | 0.0734
AGAGCGAG | 0.0719
CACGTACC | 0.0843

— article PMC4242493, “Sequence specificity incompletely defines the genome-wide occupancy of Myc”
